Compounds with a hit are over-represented: about 0.93% of the library has one in this group of screens.
CDC25B-CDK2 inh: human CDC25B-CDK2/CyclinA binding inhibition; z-score (no concentration beside the values); HTRF CDC25B-CDK2/CyclinA binding, anti-His/anti-Flag; hits give high values; 0.72% of 94,000 active; in the data active = z-score above about 3.2
HIV TAR-Tat: HIV-1 TAR-Tat binding disruption. 0.6% of 100,000 active. HIV-1 TAR RNA, Tat peptide displacement FRET; hits give high values. AID 1259389. z-score (test concentration not listed); active = z-score of 3 or more in at least 2 runs
Of the large screens only hits and unclear results are named; the others gave an inactive call.

S=C(Nc1ccc2nc3c4ccccc4c4ccccc4c3nc2c1)NC1CC1	CDC25B-CDK2 inh 7.1 (no result: HIV TAR-Tat)
Cc1ccc(CNC(=O)c2cc3n(n2)CC(C)(C(=O)NC2CCCCC2)N(C)C3=O)o1 (stereo unspecified)	none (no result: CDC25B-CDK2 inh)
C=C(C)CC(NC(C)c1ccccc1)c1ccco1 (stereo unspecified)	none
COc1ccc(-c2nc3c(c(=O)[nH]2)Cc2cc(Br)cc(OC)c2O3)cc1O	none
Cc1ccc(-c2nnc3sc(/C=C/c4ccco4)nn23)cc1	CDC25B-CDK2 inh 14, HIV TAR-Tat 20
CC12OC(C(Br)C1Br)C1C(=O)OC(=O)C12 (stereo unspecified)	CDC25B-CDK2 inh 6.07 (no result: HIV TAR-Tat)
CC(=O)N1CCCSc2ccc(S(=O)(=O)N3CCCC(CN4CCc5ccccc5C4)C3)cc21 (stereo unspecified)	none (no result: CDC25B-CDK2 inh)
Nc1ccc2nn(-c3cccc(Cl)c3)nc2c1	HIV TAR-Tat 3.99
C=CCOc1ccc(C2C3=C(CC(C)(C)CC3=O)NC3=C2C(=O)CC(C)(C)C3)cc1	none
O=c1c(NCc2cccs2)nccn1-c1cccc(Cl)c1	none (no result: CDC25B-CDK2 inh)
O=C(C1CCCN(S(=O)(=O)N2CCOCC2)C1)N1CCN(c2ccc(F)cc2)CC1 (stereo unspecified)	none (no result: CDC25B-CDK2 inh)
Cc1nnc2sc(/C=C/c3ccco3)nn12	HIV TAR-Tat 11
N#CC1=C2SCN(Cc3ccco3)CN2C(=O)CC1c1cccc(F)c1 (stereo unspecified)	none
O=C(c1cnn2cc(Br)cnc12)N1CCCC1c1cccc(F)c1 (stereo unspecified)	HIV TAR-Tat 30
O=C(NC1CCCCC1)NC(c1ccc(Cl)cc1)c1nnc(-c2ccccc2)o1 (stereo unspecified)	none (no result: CDC25B-CDK2 inh)
COc1ccc(NC(=O)N2CC=C(c3c[nH]c4ccccc34)CC2)cc1OC	none (no result: CDC25B-CDK2 inh)
CC(C)(C)NC(=S)N/N=C/c1coc2c(Cl)cc(Cl)cc2c1=O	none (no result: HIV TAR-Tat)
CC1CCC(C(C)C)C(NC(=O)c2ccco2)C1 (stereo unspecified)	none (no result: HIV TAR-Tat)
Cc1cc(C(=O)O)ccc1-n1c(C)ccc1C	none (no result: HIV TAR-Tat)
COc1ccc(Oc2nc(N3CCCC3)c(Cl)c3c2N(CC2CCCO2)CCS3(=O)=O)cc1 (stereo unspecified)	CDC25B-CDK2 inh 9.4
O=C(Nc1cc(F)ccc1F)c1cc(CN2CCOCC2)on1	none (no result: CDC25B-CDK2 inh)
Cc1ccc(-c2ccc3c(c2)C=C(C(=O)NC2CCCC2)CO3)cc1	none (no result: CDC25B-CDK2 inh)
O=C(O)CCCNc1cc(N2CCCC2)c2noc3c2c1C(=O)c1ccccc1-3	none
O=c1cc2cc(O)[nH]c(=O)c2c(O)[nH]1	CDC25B-CDK2 inh 19 (no result: HIV TAR-Tat)
CCN1CCN(c2cc(NCC(=O)O)c3c4c(onc24)-c2ccccc2C3=O)CC1	none
Cn1c(=O)c(=O)n(C)c2cc(S(=O)(=O)CCC(=O)N3CCc4ccccc4C3)ccc21	HIV TAR-Tat 4.06
Cc1c(Cl)ccc2c(=O)c(C(=O)O)c[nH]c12	none
COCCCNc1nc(SCc2ccccc2)nc2sc3c(c12)CC(C)(C)OC3	none
O=C(COC(=O)c1ccc2nc3c4ccccc4c4ccccc4c3nc2c1)c1ccccc1	none (no result: HIV TAR-Tat)
COc1cccc(C2CC(=O)N3CN(c4ccccc4)CSC3=C2C#N)c1 (stereo unspecified)	none
CCOC(=O)Cn1ncn2c(nc3ccccc32)c1=O	none
CCC1=Nc2cc(C(=O)NC(C)CC)ccc2Sc2ccccc21 (stereo unspecified)	none
Cc1nnsc1C(=O)N1CCC(O)(c2ccc(Cl)cc2)CC1	none (no result: HIV TAR-Tat)
Cc1[nH]c2ccccc2c1SCC(=O)NNC(=O)Nc1cccc(Cl)c1	CDC25B-CDK2 inh 14.3 (no result: HIV TAR-Tat)
O=C(Nc1ccccc1SCc1cc(=O)n2c3c(sc2n1)CCCC3)c1cccs1	none (no result: CDC25B-CDK2 inh)
Cc1ccc(C)n1-c1ccc(Cl)c(C(=O)O)c1	HIV TAR-Tat 16
Fc1ccc(NC(=S)Nc2ccc3cn[nH]c3c2)cc1	CDC25B-CDK2 inh 20.1 (no result: HIV TAR-Tat)
CCOC(=O)c1cc(-c2ccccc2)sc1NC(=O)CSc1nc2ccccc2s1	none (no result: HIV TAR-Tat)
O=C(Cn1ncc2c1-c1ccccc1OC2)N1CCCC1	none (no result: HIV TAR-Tat)
CCc1ccc(S(=O)(=O)Nc2cc(-c3c(O)ccc4ccccc34)c(O)c3ccccc23)cc1	none (no result: HIV TAR-Tat)
C=CCSCC=C	HIV TAR-Tat 15 (no result: CDC25B-CDK2 inh)
CCCC(O)(c1ccc(OCC)cc1)C(CN1CCCC1)c1ccccc1 (stereo unspecified)	none
O=C(O)CSc1nnc(-c2ccc(Br)cc2)n1-c1ccccc1	none
Cn1c(SCc2cc(=O)c3cccc(F)c3[nH]2)nc2sc3c(c2c1=O)CCCC3	none (no result: CDC25B-CDK2 inh)
CN(C)c1ccc(NC(=O)CCCC(=O)O)cc1	none
CC1CCCCN1CCN1C(=O)c2cc3ccccc3n2CC1(C)C(=O)NC1CCCCC1 (stereo unspecified)	HIV TAR-Tat 18 (no result: CDC25B-CDK2 inh)
CCN(CC)C(=O)C1CCN(S(=O)(=O)c2c(C)noc2/C=C/c2ccco2)CC1	none (no result: CDC25B-CDK2 inh)
Cn1c(C(=O)NCc2ccco2)cc2oc3ccccc3c21	none (no result: HIV TAR-Tat)
O=C(NCCC1=CCCCC1)c1nn(-c2ccc(Cl)cc2)nc1CO	none
COc1cc(C(=O)Nc2ccccc2SCCC#N)cc(OC)c1OC	none (no result: HIV TAR-Tat)
CCCCN1CCS(=O)(=O)c2c(Cl)c(N3CCOCC3)nc(Oc3ccc(F)cc3)c21	none
CCOC(=O)CC(=O)CSc1nc(C)c2ccc(C)cc2n1	none
CC(C)CNc1cc(N2CCCC2)c2noc3c2c1C(=O)c1ccccc1-3	none
COc1cccc(-c2n[nH]c3c2C(c2cccc(OC)c2)NC3=O)c1 (stereo unspecified)	none
O=S(=O)(NCc1ccc(-c2csnn2)cc1)c1cc(C(F)(F)F)cc(C(F)(F)F)c1	none (no result: HIV TAR-Tat)
Cn1c(=O)c2c(nc(CN3CCN(CCO)CC3)n2Cc2cccc(Cl)c2)n(C)c1=O	none
NC(=O)C1CCN(c2ncnc3onc(-c4ccc(F)cc4)c23)CC1	none (no result: CDC25B-CDK2 inh)
Cc1cc(C)n2c(SCc3ccc(Br)cc3)nnc2n1	none
COc1cc(C2CC(=O)N3CN(Cc4ccco4)CSC3=C2C#N)ccc1O (stereo unspecified)	CDC25B-CDK2 inh 4.9
Cc1ccc(-n2nc3ccc(N)cc3n2)cc1	none
CCOC(=O)Cc1c(C)nc2nc(NCc3cc(F)cc(F)c3)[nH]n2c1=O	none
CCOC(=O)c1cc(CC)sc1NC(=O)c1ccc([N+](=O)[O-])o1	none (no result: HIV TAR-Tat)
CCOC(=O)c1nn(-c2ccc(C)cc2)c(=O)c2c(N)scc12	CDC25B-CDK2 inh 18
CCc1ccc(S(=O)(=O)c2nnn3c2nc(N2CCCC2)c2ccccc23)cc1	none
COc1ccc(C2CC(=O)N3CN(Cc4ccco4)CSC3=C2C#N)cc1OC (stereo unspecified)	CDC25B-CDK2 inh 5.5
COc1ccc(-n2c(C)c3c(C)nn4cc(-c5ccc(C)o5)cc4c3c2C)cc1	CDC25B-CDK2 inh 7.2, HIV TAR-Tat 16
Cc1ncc(CO)c2cc(C(=O)Nc3ccc(F)cc3F)c(=O)oc12	none
CN(C)c1ccc(O)c2c1C[C@H]1C[C@H]3[C@H](N(C)C)C(=O)C(C(N)=O)=C(O)[C@@]3(O)C(=O)C1=C2O	HIV TAR-Tat 20 (no result: CDC25B-CDK2 inh)
Cc1cc(-c2ccc(=O)[nH]n2)cc(S(=O)(=O)N2CCC(Cc3ccccc3)CC2)c1C	HIV TAR-Tat 8.82 (no result: CDC25B-CDK2 inh)
O=C1c2ccccc2C(=O)N1c1cccc(-c2csc(Nc3cccc4ccccc34)n2)c1	CDC25B-CDK2 inh 19 (no result: HIV TAR-Tat)
Cc1ccc(/C=C/c2nn3c(-c4ccoc4C)nnc3s2)cc1	none
COCCCNC(=O)CCC(=O)N1CCCn2nc(C)cc21	none (no result: CDC25B-CDK2 inh)
O=C1CCSc2ccc(S(=O)(=O)NC3CC3)cc2N1	none (no result: CDC25B-CDK2 inh)
Cc1ccc(Cl)c2c1NC(=O)C2(O)CC(=O)c1ccccc1 (stereo unspecified)	CDC25B-CDK2 inh 16.8
c1ccc(-c2noc(-c3cccc4ccccc34)n2)nc1	CDC25B-CDK2 inh 11.9
O=C(CSc1nnc(-c2cc3ccccc3[nH]2)o1)Nc1nccs1	none
COc1ccc(Nc2nc(N)c3ccccc3n2)cc1	none
O=C(O)CNc1cc(N2CCCC2)c2noc3c2c1C(=O)c1ccccc1-3	CDC25B-CDK2 inh 5.47

Compound activity (PubChem BioAssay)
